{
  "source": "the supplement of paper PMC10849652",
  "note": "About 8,800 targets were measured; listed, in parts, are those with a hit and a random draw of the rest. About 0.5% of all pairs of compound and target were hits. Values without a mark were called inactive.",
  "data": [
    {"compound": "NC1(c2ccc(-c3nc4ccn5c(=O)[nH]nc5c4cc3-c3ccccc3)cc2)CCC1", "test": "log2 fold change, soluble protein after heating vs DMSO (PISA); higher = thermal stabilisation; K562 lysate, 10 uM; active = over 0.2 and 3.5 SD of the protein, either way, in both replicates (recomputed)", "procedure,_shortened": "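K562 pellets were dounce-homogenised in PBS pH 7.4 with 1 mM MgCl2, and the crude extract at 1 mg/mL protein was treated with 10 μM compound for 30 min. Aliquots were heated for 3 min across 48°C-58°C, pooled, and brought to 0.5% NP-40 at 4°C; soluble protein was the supernatant after 21,000xg for 90 min. Soluble protein was quantified by TMTpro 16plex LC-MS/MS with channel sums equalised, and reported as log2 fold change in thermal stability against DMSO controls, with values from duplicates.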", "values": [
      {"target": "SLC11A2 isoform 3 (UniProt P49281)", "log2 fold change": 0.111},
      {"target": "SLC12A6 (UniProt Q9UHW9)", "log2 fold change": 0.026},
      {"target": "TAF9 (UniProt Q16594)", "log2 fold change": -0.024},
      {"target": "SKA1 (UniProt Q96BD8)", "sequence (Q96BD8 whole entry, looked up)": "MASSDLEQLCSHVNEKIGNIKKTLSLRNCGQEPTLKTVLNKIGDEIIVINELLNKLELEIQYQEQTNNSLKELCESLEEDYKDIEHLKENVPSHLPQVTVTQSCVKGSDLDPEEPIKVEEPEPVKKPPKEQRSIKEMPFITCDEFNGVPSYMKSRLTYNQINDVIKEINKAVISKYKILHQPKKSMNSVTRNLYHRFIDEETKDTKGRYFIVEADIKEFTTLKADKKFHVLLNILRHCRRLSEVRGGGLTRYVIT", "log2 fold change": 0.014},
      {"target": "SMTN isoform 6 (UniProt P53814)", "log2 fold change": 0.089},
      {"target": "SHC1 isoform 6 (UniProt P29353)", "sequence (P29353 whole entry, looked up)": "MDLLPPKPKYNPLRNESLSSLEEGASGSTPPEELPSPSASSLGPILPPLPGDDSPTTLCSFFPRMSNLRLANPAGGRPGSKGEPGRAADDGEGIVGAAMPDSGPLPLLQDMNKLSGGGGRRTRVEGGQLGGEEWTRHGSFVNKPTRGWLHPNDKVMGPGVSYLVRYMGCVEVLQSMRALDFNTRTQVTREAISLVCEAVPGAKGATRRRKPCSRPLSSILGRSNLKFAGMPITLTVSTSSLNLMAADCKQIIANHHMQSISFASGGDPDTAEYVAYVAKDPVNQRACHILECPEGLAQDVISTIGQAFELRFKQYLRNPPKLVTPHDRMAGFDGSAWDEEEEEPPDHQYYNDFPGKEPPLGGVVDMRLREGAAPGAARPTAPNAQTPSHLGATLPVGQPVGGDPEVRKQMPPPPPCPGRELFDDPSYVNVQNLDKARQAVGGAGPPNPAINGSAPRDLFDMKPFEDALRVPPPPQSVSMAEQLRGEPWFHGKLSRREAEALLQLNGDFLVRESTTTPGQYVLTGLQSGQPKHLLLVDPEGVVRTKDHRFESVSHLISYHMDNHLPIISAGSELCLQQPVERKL", "log2 fold change": -0.001},
      {"target": "SPIRE1 (UniProt Q08AE8)", "log2 fold change": -0.01},
      {"target": "SNW1 (UniProt Q13573)", "log2 fold change": -0.01},
      {"target": "SLC25A32 (UniProt Q9H2D1)", "sequence (Q9H2D1 whole entry, looked up)": "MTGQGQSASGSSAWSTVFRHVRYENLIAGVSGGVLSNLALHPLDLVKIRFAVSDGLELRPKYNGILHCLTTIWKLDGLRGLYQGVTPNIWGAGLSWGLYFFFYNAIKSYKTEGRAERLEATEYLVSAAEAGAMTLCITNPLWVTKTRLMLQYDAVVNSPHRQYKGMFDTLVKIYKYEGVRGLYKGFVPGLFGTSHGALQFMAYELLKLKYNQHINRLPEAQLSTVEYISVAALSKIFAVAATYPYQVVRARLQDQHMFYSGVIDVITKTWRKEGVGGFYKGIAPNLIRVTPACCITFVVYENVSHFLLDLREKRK", "log2 fold change": -0.026},
      {"target": "TARBP2 (UniProt Q15633)", "sequence (Q15633 whole entry, looked up)": "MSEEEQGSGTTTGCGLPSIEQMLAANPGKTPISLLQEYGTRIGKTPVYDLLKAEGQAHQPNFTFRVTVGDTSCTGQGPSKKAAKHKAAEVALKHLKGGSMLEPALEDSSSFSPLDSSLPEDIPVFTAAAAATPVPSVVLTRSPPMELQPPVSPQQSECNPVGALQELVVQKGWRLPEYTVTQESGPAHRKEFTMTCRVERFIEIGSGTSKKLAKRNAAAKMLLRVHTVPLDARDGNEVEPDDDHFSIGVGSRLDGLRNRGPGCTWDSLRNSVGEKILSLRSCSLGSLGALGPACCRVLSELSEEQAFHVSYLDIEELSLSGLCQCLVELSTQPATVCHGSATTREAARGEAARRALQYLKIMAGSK", "log2 fold change": 0.056},
      {"target": "SYNE2 isoform 2 (UniProt Q8WXH0)", "log2 fold change": -0.091},
      {"target": "SMG5 (UniProt Q9UPR3)", "log2 fold change": -0.027},
      {"target": "SH3GL3 isoform 3 (UniProt Q99963)", "log2 fold change": -0.011},
      {"target": "STAU1 (UniProt O95793)", "log2 fold change": 0.005},
      {"target": "SMARCAD1 isoform 2 (UniProt Q9H4L7)", "log2 fold change": -0.007},
      {"target": "SLC25A36 (UniProt Q96CQ1)", "log2 fold change": -0.031},
      {"target": "SMARCA4 (UniProt P51532)", "sequence (P51532 whole entry, looked up)": "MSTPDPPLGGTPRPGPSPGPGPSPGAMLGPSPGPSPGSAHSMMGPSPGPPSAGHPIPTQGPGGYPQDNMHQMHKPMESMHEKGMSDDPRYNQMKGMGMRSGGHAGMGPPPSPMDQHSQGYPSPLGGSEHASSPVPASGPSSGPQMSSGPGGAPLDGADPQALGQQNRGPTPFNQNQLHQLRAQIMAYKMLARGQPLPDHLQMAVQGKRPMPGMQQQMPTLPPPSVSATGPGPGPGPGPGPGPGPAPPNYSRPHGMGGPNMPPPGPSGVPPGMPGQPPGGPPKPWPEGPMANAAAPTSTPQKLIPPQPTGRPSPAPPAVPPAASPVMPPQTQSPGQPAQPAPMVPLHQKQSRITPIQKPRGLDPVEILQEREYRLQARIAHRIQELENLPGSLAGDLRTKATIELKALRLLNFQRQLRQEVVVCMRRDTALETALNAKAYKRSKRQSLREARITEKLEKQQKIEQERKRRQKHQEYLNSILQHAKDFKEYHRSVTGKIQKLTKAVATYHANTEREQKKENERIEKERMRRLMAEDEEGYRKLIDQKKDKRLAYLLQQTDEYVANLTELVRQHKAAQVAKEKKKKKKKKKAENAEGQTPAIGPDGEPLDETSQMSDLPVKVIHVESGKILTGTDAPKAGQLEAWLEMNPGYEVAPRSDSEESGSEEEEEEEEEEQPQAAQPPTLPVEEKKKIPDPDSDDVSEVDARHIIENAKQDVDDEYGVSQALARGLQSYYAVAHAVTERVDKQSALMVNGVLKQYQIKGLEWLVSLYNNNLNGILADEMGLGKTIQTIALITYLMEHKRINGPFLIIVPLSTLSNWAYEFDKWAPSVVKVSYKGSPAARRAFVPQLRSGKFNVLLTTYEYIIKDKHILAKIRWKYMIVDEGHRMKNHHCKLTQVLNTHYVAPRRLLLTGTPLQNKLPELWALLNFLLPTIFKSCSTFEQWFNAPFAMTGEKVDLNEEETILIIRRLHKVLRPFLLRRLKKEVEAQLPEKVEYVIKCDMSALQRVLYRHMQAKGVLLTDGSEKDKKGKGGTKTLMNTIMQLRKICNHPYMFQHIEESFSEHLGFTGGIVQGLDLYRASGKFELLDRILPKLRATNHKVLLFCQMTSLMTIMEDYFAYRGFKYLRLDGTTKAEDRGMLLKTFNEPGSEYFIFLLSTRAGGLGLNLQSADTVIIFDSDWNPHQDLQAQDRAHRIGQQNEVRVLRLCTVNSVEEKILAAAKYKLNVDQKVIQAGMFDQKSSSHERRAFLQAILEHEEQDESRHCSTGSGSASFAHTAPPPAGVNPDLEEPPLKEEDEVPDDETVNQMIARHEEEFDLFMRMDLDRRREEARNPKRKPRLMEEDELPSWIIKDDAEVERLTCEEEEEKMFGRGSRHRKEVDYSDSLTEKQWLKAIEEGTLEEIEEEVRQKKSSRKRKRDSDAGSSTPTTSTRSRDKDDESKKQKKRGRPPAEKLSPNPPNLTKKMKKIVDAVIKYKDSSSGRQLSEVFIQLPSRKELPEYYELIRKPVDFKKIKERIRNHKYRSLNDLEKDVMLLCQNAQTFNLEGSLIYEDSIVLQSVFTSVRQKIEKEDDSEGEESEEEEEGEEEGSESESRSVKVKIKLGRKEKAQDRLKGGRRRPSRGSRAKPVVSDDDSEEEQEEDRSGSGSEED", "log2 fold change": -0.024},
      {"target": "SP1 (UniProt P08047)", "sequence (P08047 whole entry, looked up)": "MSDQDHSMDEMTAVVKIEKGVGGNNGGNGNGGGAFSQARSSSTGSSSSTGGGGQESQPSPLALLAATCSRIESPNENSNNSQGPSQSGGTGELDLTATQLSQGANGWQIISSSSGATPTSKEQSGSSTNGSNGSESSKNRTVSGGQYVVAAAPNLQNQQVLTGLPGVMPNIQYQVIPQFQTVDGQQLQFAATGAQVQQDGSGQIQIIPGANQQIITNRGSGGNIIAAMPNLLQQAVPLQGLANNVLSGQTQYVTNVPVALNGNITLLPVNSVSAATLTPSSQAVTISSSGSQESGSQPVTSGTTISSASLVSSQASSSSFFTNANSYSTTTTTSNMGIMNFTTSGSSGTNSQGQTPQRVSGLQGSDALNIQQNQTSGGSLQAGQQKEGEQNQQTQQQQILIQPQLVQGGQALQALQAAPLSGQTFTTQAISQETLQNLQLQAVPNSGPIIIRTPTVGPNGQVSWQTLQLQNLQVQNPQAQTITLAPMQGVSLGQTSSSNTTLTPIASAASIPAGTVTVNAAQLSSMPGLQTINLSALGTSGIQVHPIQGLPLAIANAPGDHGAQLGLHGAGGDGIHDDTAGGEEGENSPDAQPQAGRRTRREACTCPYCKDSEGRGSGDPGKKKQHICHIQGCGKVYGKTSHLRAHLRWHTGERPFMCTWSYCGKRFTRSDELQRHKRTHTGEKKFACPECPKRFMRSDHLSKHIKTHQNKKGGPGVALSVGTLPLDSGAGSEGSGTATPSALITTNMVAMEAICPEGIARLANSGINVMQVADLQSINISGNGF", "log2 fold change": 0.005},
      {"target": "SMG1 (UniProt Q96Q15)", "log2 fold change": -0.032},
      {"target": "SPHK1 isoform 2 (UniProt Q9NYA1)", "log2 fold change": 0.052},
      {"target": "SMC1B isoform 3 (UniProt Q8NDV3)", "log2 fold change": -0.055},
      {"target": "SMG7 (UniProt Q92540)", "log2 fold change": 0.04},
      {"target": "SLC25A38 (UniProt Q96DW6)", "log2 fold change": 0.06},
      {"target": "SMC3 (UniProt Q9UQE7)", "log2 fold change": 0.016},
      {"target": "SVIP (UniProt Q8NHG7)", "sequence (Q8NHG7 whole entry, looked up)": "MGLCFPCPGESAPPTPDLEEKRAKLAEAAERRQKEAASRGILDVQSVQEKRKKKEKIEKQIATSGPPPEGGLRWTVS", "log2 fold change": -0.004},
      {"target": "STK24 (UniProt B4DR80)", "log2 fold change": -0.005},
      {"target": "SPC25 (UniProt Q9HBM1)", "sequence (Q9HBM1 whole entry, looked up)": "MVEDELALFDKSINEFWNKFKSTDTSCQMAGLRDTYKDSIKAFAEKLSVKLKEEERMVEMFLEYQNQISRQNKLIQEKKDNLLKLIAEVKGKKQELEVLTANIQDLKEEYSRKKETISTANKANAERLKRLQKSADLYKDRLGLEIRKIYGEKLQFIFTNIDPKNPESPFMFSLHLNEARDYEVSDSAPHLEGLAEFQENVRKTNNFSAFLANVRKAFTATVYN", "log2 fold change": 0},
      {"target": "SPATS2 (UniProt Q86XZ4)", "sequence (Q86XZ4 whole entry, looked up)": "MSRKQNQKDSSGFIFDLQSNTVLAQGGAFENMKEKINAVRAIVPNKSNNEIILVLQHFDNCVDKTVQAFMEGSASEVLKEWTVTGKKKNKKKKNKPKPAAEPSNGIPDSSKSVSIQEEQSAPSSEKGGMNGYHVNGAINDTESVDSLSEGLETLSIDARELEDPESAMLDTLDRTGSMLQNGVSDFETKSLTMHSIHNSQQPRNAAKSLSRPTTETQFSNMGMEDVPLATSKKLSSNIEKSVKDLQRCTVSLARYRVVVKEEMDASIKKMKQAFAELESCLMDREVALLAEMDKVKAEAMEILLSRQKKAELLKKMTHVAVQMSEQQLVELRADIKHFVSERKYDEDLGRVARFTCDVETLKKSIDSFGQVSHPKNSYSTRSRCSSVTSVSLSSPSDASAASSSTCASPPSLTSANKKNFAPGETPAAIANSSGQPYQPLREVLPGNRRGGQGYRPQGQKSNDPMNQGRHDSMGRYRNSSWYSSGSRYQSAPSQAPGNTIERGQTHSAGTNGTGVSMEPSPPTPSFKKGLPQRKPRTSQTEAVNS", "log2 fold change": -0.013},
      {"target": "SLC26A6 (UniProt Q9BXS9)", "log2 fold change": -0.128},
      {"target": "SRP54 (UniProt P61011)", "log2 fold change": -0.015},
      {"target": "SSB (UniProt E7ERC4)", "log2 fold change": -0.128},
      {"target": "SSU72 (UniProt Q9NP77)", "sequence (Q9NP77 whole entry, looked up)": "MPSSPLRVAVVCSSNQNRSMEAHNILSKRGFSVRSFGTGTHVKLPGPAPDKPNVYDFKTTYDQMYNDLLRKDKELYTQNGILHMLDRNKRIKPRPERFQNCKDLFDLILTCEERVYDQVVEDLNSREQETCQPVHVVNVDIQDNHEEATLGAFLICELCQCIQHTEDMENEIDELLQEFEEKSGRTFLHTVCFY", "log2 fold change": 0.041}
    ]}
  ]
}
